Results filed as inconclusive are left out. A call without a number means that no potency is given here. Unmarked numbers belong to inactive results. Active and inactive are the calls of the source. Calls follow the shape of the dose curve; as a rule, active = well fitted cell-killing curve with a large enough effect in the repeat runs; inconclusive = weak or mixed curves, or effect the other way; inactive = flat fitted curve, though single readings scatter.

The nature of this assay: qHTS assay to identify small molecule agonists of the constitutive androstane receptor (CAR) signaling pathway - cell viability counter screen (AID 1224836). Also: nearly all actives have a fitted effect of over 45% in size. Particulars: HepG2-CYP2B6-hCAR viability, CellTiter-Fluor, 23 h, PK11195 added to every well; series mostly up to 92.4 µM; viability change, negative = cytotoxic: at the top concentration. An excerpt: U.S. Tox21 Program National Center for Advancing Translational Sciences [NCATS] NIH Chemical Genomics Center [NCGC] U.S. Environmental Protection Agency [EPA] National Institutes of Environmental Health Sciences [NIEHS] National Toxicology Program [NTP] U.S. Food and Drug Administration [FDA] Tox21 Assay Overview: The constitutive androstane receptor (CAR) is a nuclear receptor which regulates multiple drug metabolizing enzymes (DMEs) and transporters. Activating CAR will generally increase the transcription and subsequent translation of CYP2B6 and CYP3A4. These two DMEs represent about 50% of the drug metabolizing potential in the body. […] Recently, there have also been studies performed indicating CARs role in energy metabolism and cancer therapy. Therefore, inducing CARs activity could have a potential effect on diabetes and cancer. Identifying environmental toxins and compounds which modulate CAR, through the use of the Tox21 10K compound collection, will be an important step in determining the toxicity and potential therapeutic effects these factors will have on the human body. To differentiate true CAR agonists from cytotoxic substances, the assay is multiplexed with a cell viability assay.
Tox21 Assay Protocol Summary: A double-stable (hCAR and CYP2B6-2.2kb) transfected cell line, derived from human hepatoma (HepG2) cells, was utilized for the duration of the quantitative high-throughput screens. The HepG2-CYP2B6-hCAR cells were dispensed at 2500 cells/4 uL/well in 1536-well white solid bottom plates using a Multidrop Combi. After the assay plates were incubated at 37 C/5% CO2 for 4 hrs, 23 nL of compounds at 15 concentrations (from 5-48 columns) or positive control (from 1 to 4 columns) were transferred to the assay plates using a Pintool station. One uL of PK11195 (final concentration = 0.75 uM) was added, using a Flying Reagent Dispenser, inside each well. After a 23 hr incubation period at 37 C/5% CO2, 1 uL of CellTiter-Fluor reagent was added into each well of the assay plates using a Flying Reagent Dispenser. The fluorescence intensity in the plates was then measured using a ViewLux plate reader.
For `O=c1ccc(=O)[nH][nH]1`, the Potency entry is “inactive”.

As to `ClCCBr`, the Potency result is “inactive”.

As to `CC(NC(C)(C)C)C(=O)c1cccc(Cl)c1` (stereo not given), the Potency entry is “inactive”.

On to `COP(N)(=O)SC` (stereo not given), for which the Potency result is “inactive”.

Turning to `Cn1cc(-c2ccccc2)c(=O)c(-c2cccc(C(F)(F)F)c2)c1`, the “viability change, negative = cytotoxic” value is -14.3%.

`CCNc1nc(NC(C)C)nc(SC)n1`: the Potency entry is “inactive”.

On to `CN1C(=O)CN=C(c2ccccc2)c2cc(Cl)ccc21`, for which the Potency result is “inactive”.

Consider `Nc1ccccc1C(=O)O`, for which the Potency entry was “inactive”.

Consider `CCOP(=S)(OCC)SCCSCC`, for which the Potency entry was “inactive”.

As to `C=CC(N)=O`, the Potency entry was “inactive”.

For `CCN(CC)CCO`, the Potency result is “inactive”.

On to `[N-]=[N+]=[N-]`, for which the Potency result was “inactive”.

On to `Nc1c(Cl)c(Cl)nc(C(=O)O)c1Cl`, for which the Potency result is “inactive”.

Regarding `CC(C)(C)C(O)(CCc1ccc(Cl)cc1)Cn1cncn1` (stereo not given), the Potency entry was “inactive”.

As to `C=CCO`, the Potency entry is “inactive”.

As for `CON(C)C(=O)Nc1ccc(Cl)c(Cl)c1`, the Potency result is “inactive”.

As to `CCCCOC(=O)c1ccccc1C(=O)OCCCC`, the Potency entry was “inactive”.

As for `Cc1ccc(N)cc1N`, the Potency result was “inactive”.

For `O=NN1CCCCCCC1`, the Potency result is “inactive”.

For the compound `c1ccc(-c2ccccc2)cc1`, the Potency result is “inactive”.

Take `Oc1ccccc1Cl`: the Potency entry was “inactive”.

`Nc1ccc(Cc2ccc(N)cc2)cc1`: the Potency entry was “inactive”.

`CN(C)N=O`: the Potency result is “inactive”.

On to `CC(C)C#N`, for which the Potency result is “inactive”.

Consider `O=C(O)c1ccccn1`, for which the Potency result was “inactive”.

For `CC(Oc1ccc(Cl)cc1Cl)C(=O)O` (stereo not given), the Potency result was “inactive”.

Regarding `c1ccc2c(c1)Oc1ccccc1O2`, the Potency entry was “inactive”.

Take `CC(C)N1C(=O)c2ccccc2NS1(=O)=O`: the Potency entry is “inactive”.

On to `COC(=O)c1ccccc1N`, for which the Potency entry is “inactive”.

For the compound `OC(O)C(Cl)(Cl)Cl`, the Potency result is “inactive”.

For the compound `O=Cc1cccc(Oc2ccccc2)c1`, the Potency result is “inactive”.

Regarding `CC(C)OC(=O)Nc1cccc(Cl)c1`, the Potency entry was “inactive”.

`O=C(NC(=O)c1c(F)cccc1F)Nc1cc(Cl)c(OC(F)(F)C(F)C(F)(F)F)cc1Cl` (stereo not given): the Potency result was “inactive”.

For `Cc1ccc([N+](=O)[O-])cc1C`, the Potency result was “inactive”.

For the compound `CCCCN(CCCC)SN(C)C(=O)Oc1cccc2c1OC(C)(C)C2`, the Potency result was “inactive”.

As for `CCCCCOC(=O)c1ccccc1C(=O)OCCCCC`, the Potency entry was “inactive”.

Regarding `Cc1ccccc1O`, the Potency result is “inactive”.

Turning to `O=c1[nH]c(=O)[nH]c(=O)[nH]1`, the Potency entry was “inactive”.

As for `NCCc1ccc(O)cc1`, the Potency result is “inactive”.

`c1ccc(OP(Oc2ccccc2)Oc2ccccc2)cc1`: the Potency result was “inactive”.

For the origin of these results see PubChem BioAssay (Tox21).
